Experimental data reported in PubChem BioAssay (NCI).
The panel holds about 79,000 compounds, 15% with a hit somewhere; the sample as a whole holds those more often. Activity calls are given as the source filed them. No stated cut-off is given here; in the data, active means growth inhibition above about 70%; inactive means the rest.

Legend:
[1] = NCI Yeast Anticancer Drug Screen. Data for the mec2-1 strain (AID 157); details: S. cerevisiae mec2-1 strain, stronger effect = higher value
Outline: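 Each compound was tested on mec2-1 yeast, a strain altered in DNA damage repair or cell cycle control. Growth inhibition is reported relative to vehicle.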

[2] = NCI Yeast Anticancer Drug Screen. Data for the rad14 strain (AID 159);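 further: 0% = growth of vehicle-treated control cultures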; details: S. cerevisiae rad14 strain growth inhibition, stronger effect = higher value
Outline: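 DNA repair-defective yeast, compound-exposed; % growth inhibition derived by comparison with vehicle-treated controls.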

[3] = NCI Yeast Anticancer Drug Screen. Data for the sgs1 mgt1 strain (AID 161);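 further: 0% = growth of cultures given vehicle only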; details: S. cerevisiae sgs1 mgt1 strain, stronger effect = higher value
Outline: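 Read-out: growth inhibition vs vehicle controls. Cells: mutant yeast strain deficient in DNA damage repair.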

[4] = NCI Yeast Anticancer Drug Screen. Data for the CLN2oe strain (AID 163);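 further: 0% = growth of vehicle-only control cultures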; details: S. cerevisiae CLN2oe strain, stronger effect = higher value
Outline: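 First, the altered yeast strain was treated with each compound; second, its growth was measured; finally, inhibition was derived by comparison with vehicle controls.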

[5] = NCI Yeast Anticancer Drug Screen. Data for the cln2 rad14 strain (AID 165);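 further: 0% = growth equal to vehicle treated cultures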; details: S. cerevisiae cln2 rad14 strain, stronger effect = higher value
Outline: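 Test compounds were added to cln2 rad14 yeast cultures; inhibition of growth was then determined by comparison with vehicle treatment.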

[6] = NCI Yeast Anticancer Drug Screen. Data for the bub3 strain (AID 167); details: S. cerevisiae bub3 mutant strain, stronger effect = higher value
Outline: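 In this screen, a yeast mutant lacking normal mitotic checkpoint function is challenged with compound. Relative growth versus vehicle gives the inhibition value.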

[7] = NCI Yeast Anticancer Drug Screen. Data for the wt2 strain (AID 169);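 further: 0% = growth of vehicle-treated yeast cultures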; details: S. cerevisiae wt2 strain growth inhibition, stronger effect = higher value
Outline: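 The panel's yeast strains carry defined changes in DNA repair or cell cycle genes. Each strain is grown with compound, and growth loss is scored relative to vehicle.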

[8] = NCI Yeast Anticancer Drug Screen. Data for the mlh1 strain (AID 171);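 further: 0% = growth of vehicle-treated control cultures of the same strain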; details: S. cerevisiae mlh1 strain growth inhibition, stronger effect = higher value
Outline: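 Inhibition values reflect reduced yeast growth in the presence of compound, referenced to vehicle controls, using a strain chosen for its alteration in DNA repair or cell cycle control.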

[9] = NCI Yeast Anticancer Drug Screen. Data for the sgs1 strain (AID 173);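 further: 0% = growth of vehicle-only control cultures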; details: S. cerevisiae sgs1 mutant, stronger effect = higher value
Outline: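 Vehicle-treated cultures served as reference for growth inhibition of a yeast strain altered in DNA damage repair or cell cycle control after compound exposure.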

[10] = NCI Yeast Anticancer Drug Screen. Data for the mlh1 rad18 strain (AID 175); details: S. cerevisiae mlh1 rad18 strain growth inhibition, stronger effect = higher value
Outline: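 Inhibition values reflect reduced growth of mutant yeast versus vehicle-treated controls following compound exposure; the mutations affect DNA damage repair.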

[11] = NCI Yeast Anticancer Drug Screen. Data for the rad18 strain (AID 177); details: S. cerevisiae rad18 mutant growth inhibition, stronger effect = higher value
Outline: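 Steps: expose repair-mutant yeast to compound; measure growth; express as inhibition relative to vehicle control.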

[12] = NCI Yeast Anticancer Drug Screen. Data for the wt1 strain (AID 149);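 further: 0% = growth of vehicle-treated wt1 cultures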; details: S. cerevisiae wt1 strain (SPY 50644) growth inhibition, stronger effect = higher value
Outline: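 wt1 strain grown with compound or vehicle; inhibition taken from the growth difference.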

[13] = NCI Yeast Anticancer Drug Screen. Data for the rad50EPP+ strain (AID 151);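 further: 0% = growth of vehicle-treated control cultures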; details: S. cerevisiae rad50 mutant strain, stronger effect = higher value
Outline: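 Genetically defined yeast (rad50EPP+, DNA damage repair alteration) is grown with compound, and inhibition of growth is expressed relative to vehicle-treated controls.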

[14] = NCI Yeast Anticancer Drug Screen. Data for the rad50 strain (AID 155);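 further: 0% = growth of vehicle-only cultures of the same strain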; details: S. cerevisiae rad50 strain growth inhibition, stronger effect = higher value
Outline: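 DNA repair mutant yeast, compound exposure, growth read-out; inhibition is taken relative to vehicle.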

[15] = NCI Yeast Anticancer Drug Screen. Data for the mgt1 strain (AID 153); details: S. cerevisiae mgt1 mutant growth inhibition, stronger effect = higher value
Outline: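 In the mgt1 strain, test compounds were added and growth inhibition was determined relative to vehicle-treated controls.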

[16] = at 5.0 µM (retest, dose inferred, filed as 0.5)
[17] = at 50.0 µM (retest, dose inferred, filed as 5.0)

Measured: growth inhibition

C[N+](CCCl)(CCCl)Cc1cccc2cccc([N+](=O)[O-])c12
active: [1]; at 100.0 µM 77% | [2]; at 33.0 µM 88% | [2]; at 100.0 µM 89% | [5]; [17] 78% | [5]; at 50.0 µM 74.5% | [9]; at 100.0 µM 77% | [10]; [17] 81% | [10]; at 50.0 µM 77.4% | [11]; at 11.0 µM 91% | [11]; at 33.0 µM 95% | [11]; at 100.0 µM 96%
inactive: [2]; at 1.2 µM -9% | [2]; at 3.7 µM -1% | [2]; at 11.0 µM 32% | [3]; [16] 15% | [3]; [17] 44% | [3]; at 50.0 µM 39.2% | [4]; at 1.2 µM -8% | [4]; at 3.7 µM -10% | [4]; at 11.0 µM -17% | [4]; at 33.0 µM -13% | [4]; at 100.0 µM -6% | [5]; [16] 17% | [6]; at 1.2 µM -20% | [6]; at 3.7 µM -26% | [6]; [16] 9% | [6]; at 11.0 µM -22% | [6]; at 33.0 µM -10% | [6]; [17] 45% | [6]; at 50.0 µM 0.4% | [6]; at 100.0 µM 3% | [7]; at 1.2 µM -10% | [7]; at 3.7 µM -6% | [7]; at 11.0 µM -10% | [7]; at 33.0 µM -1% | [7]; at 100.0 µM 23% | [8]; at 1.2 µM 7% | [8]; at 3.7 µM -2% | [8]; at 11.0 µM -1% | [8]; at 33.0 µM 4% | [8]; at 100.0 µM 21% | [9]; at 1.2 µM 20% | [9]; at 3.7 µM 19% | [9]; at 11.0 µM 41% | [9]; at 33.0 µM 63% | [10]; [16] 31% | [11]; at 1.2 µM 11% | [11]; at 3.7 µM 56%

O=c1c2ccccc2[se]n1-c1cccnc1
inactive: [12]; at 1.2 µM -5% | [12]; at 3.7 µM -6% | [12]; at 11.0 µM 21% | [12]; at 33.0 µM 29% | [12]; at 100.0 µM 56% | [13]; at 1.2 µM 67% | [14]; at 1.2 µM -6% | [14]; at 3.7 µM 27% | [14]; [16] 8% | [14]; at 11.0 µM 65% | [14]; [17] 64% | [14]; at 50.0 µM 23.1% | [1]; at 1.2 µM -18% | [1]; at 3.7 µM 20% | [1]; [16] -20% | [1]; [17] 55% | [1]; at 50.0 µM -6.2% | [2]; at 1.2 µM -28% | [2]; at 3.7 µM 2% | [2]; at 11.0 µM 38% | [3]; [16] 58% | [3]; [17] 21% | [3]; at 50.0 µM 7.85% | [4]; at 1.2 µM 24% | [4]; at 3.7 µM 21% | [4]; at 11.0 µM 58% | [5]; [16] 9% | [5]; [17] 40% | [5]; at 50.0 µM 15.5% | [6]; at 1.2 µM 8% | [6]; at 3.7 µM 14% | [6]; [16] -28% | [6]; [17] 38% | [6]; at 50.0 µM -6.15% | [7]; at 1.2 µM 18% | [7]; at 3.7 µM 18% | [7]; at 11.0 µM 25% | [7]; at 33.0 µM 42% | [7]; at 100.0 µM 60% | [8]; at 1.2 µM 36% | [8]; at 3.7 µM 51% | [9]; at 1.2 µM 23% | [9]; at 3.7 µM 19% | [10]; [16] -14% | [10]; at 50.0 µM 43.9% | [11]; at 1.2 µM 12% | [11]; at 3.7 µM -26% | [11]; at 11.0 µM 3% | [11]; at 33.0 µM 42% | [11]; at 100.0 µM 58%
active: [13]; at 3.7 µM 94% | [13]; at 11.0 µM 98% | [13]; at 33.0 µM 98% | [13]; at 100.0 µM 87% | [14]; at 33.0 µM 92% | [14]; at 100.0 µM 90% | [1]; at 11.0 µM 77% | [1]; at 33.0 µM 98% | [1]; at 100.0 µM 94% | [2]; at 33.0 µM 89% | [2]; at 100.0 µM 84% | [4]; at 33.0 µM 84% | [4]; at 100.0 µM 83% | [6]; at 11.0 µM 81% | [6]; at 33.0 µM 98% | [6]; at 100.0 µM 91% | [8]; at 11.0 µM 98% | [8]; at 33.0 µM 99% | [8]; at 100.0 µM 93% | [9]; at 11.0 µM 80% | [9]; at 33.0 µM 96% | [9]; at 100.0 µM 82% | [10]; [17] 89%

CC12CCC(C1)C(C)(C)C2OC(=O)c1ccccc1N (centres undefined)
active: [6]; [17] 80% | [6]; at 100.0 µM 79% | [10]; [17] 82%
inactive: [12]; at 1.2 µM -1% | [12]; at 3.7 µM -1% | [12]; at 11.0 µM -4% | [12]; at 33.0 µM -13% | [12]; at 100.0 µM 14% | [13]; at 1.2 µM 6% | [13]; at 3.7 µM 5% | [13]; at 11.0 µM 0% | [13]; at 33.0 µM 7% | [13]; at 100.0 µM 1% | [15]; at 1.2 µM -3% | [15]; at 3.7 µM 0% | [15]; at 11.0 µM -5% | [15]; at 33.0 µM -9% | [15]; at 100.0 µM 5% | [14]; at 1.2 µM 9% | [14]; at 3.7 µM 6% | [14]; [16] -6% | [14]; at 11.0 µM 7% | [14]; at 33.0 µM 30% | [14]; [17] 50% | [14]; at 50.0 µM -5.6% | [14]; at 100.0 µM 61% | [1]; at 1.2 µM -1% | [1]; at 3.7 µM -2% | [1]; [16] -26% | [1]; at 11.0 µM -6% | [1]; at 33.0 µM 1% | [1]; [17] -26% | [1]; at 50.0 µM 2.7% | [1]; at 100.0 µM 39% | [2]; at 1.2 µM 7% | [2]; at 3.7 µM 2% | [2]; at 11.0 µM -6% | [2]; at 33.0 µM 4% | [2]; at 100.0 µM 17% | [3]; [16] -5% | [3]; [17] 56% | [3]; at 50.0 µM 10.8% | [4]; at 1.2 µM -1% | [4]; at 3.7 µM -2% | [4]; at 11.0 µM -3% | [4]; at 33.0 µM 14% | [4]; at 100.0 µM 61% | [5]; [16] -2% | [5]; [17] 32% | [5]; at 50.0 µM -8.95% | [6]; at 1.2 µM 0% | [6]; at 3.7 µM 3% | [6]; [16] 12% | [6]; at 11.0 µM 9% | [6]; at 33.0 µM 23% | [6]; at 50.0 µM 18% | [7]; at 1.2 µM -10% | [7]; at 3.7 µM -8% | [7]; at 11.0 µM -21% | [7]; at 33.0 µM -8% | [7]; at 100.0 µM 7% | [8]; at 1.2 µM 2% | [8]; at 3.7 µM -1% | [8]; at 11.0 µM -5% | [8]; at 33.0 µM 11% | [8]; at 100.0 µM 38% | [9]; at 1.2 µM -11% | [9]; at 3.7 µM 0% | [9]; at 11.0 µM -24% | [9]; at 33.0 µM -10% | [9]; at 100.0 µM 36% | [10]; [16] 14% | [10]; at 50.0 µM -2.55% | [11]; at 1.2 µM 3% | [11]; at 3.7 µM 5% | [11]; at 11.0 µM 4% | [11]; at 33.0 µM 9% | [11]; at 100.0 µM 54%
